JMJD2A Tudor inh: inhibitors of human JMJD2A Tudor domain | AID 504339 | Potency, µM (highest dose often 114 µM), for the others: at the highest dose activity change, negative = inhibition, most hits filed as inhibitors | O75164 | AlphaScreen JMJD2A-Tudor / H3K4me3 peptide binding | 390,000 tested, 4.4% active; further: on the % scale 0 is the no-effect control and ±100 the full control effect; nearly all actives have a fitted effect of over 50% in size
G9a block: G9a (human) methyltransferase inhibition; Potency, µM (titrated, usually from 102 µM), without a hit: top-dose activity, negative = inhibition, usual class: inhibitors; G9a H3K9 monomethylation, AlphaScreen, 2 h; 350,000 tested, 8.8% active; further: on the % scale 0 is the no-effect control and ±100 the full control effect; nearly all actives have a fitted effect of over 75% in size
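Signal arises when biotinylated H3K9 peptide, once monomethylated, bridges streptavidin donor and antibody-captured acceptor beads. Enzyme at 20 nM was preincubated 15 min with test compounds; peptide 500 nM and SAM 20 uM then reacted for 2 h.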
HP1b binding inh: blocks HP1-beta chromodomain binding to methylated histone tails; P83916; AlphaScreen HP1-beta / biotin-H3K9me3 peptide binding; Potency, µM (doses to about 114 µM), without a hit: at the highest dose activity change, negative = inhibition, hits mostly inhibitors; 390,000 tested, 0.56% active; AID 540317; further: nearly all actives have a fitted effect of over 70% in size
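AlphaScreen: HP1-beta (50 nM) preformed 30 min with biotin-H3(1-18)K9me3 peptide (50 nM) in PBS pH 7.4, 0.01% Tween-20. Compound added for 30 min at RT, then streptavidin donor/nickel chelate acceptor beads (10 ug/mL) for 30 min.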
Sfp PPTase inh: blocks B. subtilis Sfp PPTase activity; Potency, µM, inactives show largest response in the series, negative = inhibition, actives largely listed as inhibitors; 310,000 tested, 3.5% active; Biochemical Sfp PPTase activity, qHTS; Q9F4F7; AID 1490;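 further: the enzyme is Sfp with the accession as filed and its product quenches rhodamine fluorescence; 0% = enzyme reaction without inhibitor and -100% = no enzyme wells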
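Sfp 15 nM + cpd, 15 min RT; start w/ rhodamine-CoA 5 uM, BHQ-2-YbbR 12.5 uM (final); 50 mM Hepes pH 7.6, 10 mM MgCl2, 0.01% NP-40, 0.01% BSA; read 525/598 nm at 0 and 30 min.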
L3MBTL1 block: L3MBTL1 (human) inhibition; AlphaScreen L3MBTL1–H3K9me1 peptide binding; AID 485360; Potency, µM (highest dose often 57.1 µM), inactives show top-dose activity, negative = inhibition, usual class: inhibitors; Q9Y468; 230,000 tested, 0.66% active; further: on the % scale 0 is the no-effect control and ±100 the full control effect; nearly all actives have a fitted effect of over 60% in size
Target sequence (Q9Y468 whole entry, looked up): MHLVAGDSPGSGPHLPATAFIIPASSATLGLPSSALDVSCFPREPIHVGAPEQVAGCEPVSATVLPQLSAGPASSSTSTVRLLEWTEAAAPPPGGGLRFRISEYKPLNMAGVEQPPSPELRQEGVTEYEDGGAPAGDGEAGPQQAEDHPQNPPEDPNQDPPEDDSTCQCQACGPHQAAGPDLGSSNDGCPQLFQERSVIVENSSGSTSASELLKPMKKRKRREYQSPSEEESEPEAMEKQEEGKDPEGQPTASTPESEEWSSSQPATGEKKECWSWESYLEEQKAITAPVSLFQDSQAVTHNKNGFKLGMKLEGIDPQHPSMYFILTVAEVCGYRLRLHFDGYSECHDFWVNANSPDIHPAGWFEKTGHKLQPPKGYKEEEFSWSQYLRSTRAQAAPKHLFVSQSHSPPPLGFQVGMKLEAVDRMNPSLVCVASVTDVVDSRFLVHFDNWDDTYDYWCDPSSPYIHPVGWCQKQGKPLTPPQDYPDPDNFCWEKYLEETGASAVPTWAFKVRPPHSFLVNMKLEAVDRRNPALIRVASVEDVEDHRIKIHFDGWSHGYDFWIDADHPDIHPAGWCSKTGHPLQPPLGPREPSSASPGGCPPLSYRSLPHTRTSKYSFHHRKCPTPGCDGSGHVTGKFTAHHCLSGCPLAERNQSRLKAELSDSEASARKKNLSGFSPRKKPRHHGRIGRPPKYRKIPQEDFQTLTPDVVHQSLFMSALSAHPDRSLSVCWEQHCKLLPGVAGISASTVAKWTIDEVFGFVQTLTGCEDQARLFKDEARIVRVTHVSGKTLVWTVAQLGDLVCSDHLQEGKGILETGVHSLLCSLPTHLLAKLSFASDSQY
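First, the protein-peptide complex forms for 30 min at room temperature (L3MBTL1 50 nM, biotinylated H3K9me1 peptide 75 nM). Next, compounds are pin-transferred and incubated 30 min. Finally, AlphaScreen beads are added and read after 30 min.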
BAZ2B block: inhibitors of human BAZ2B bromodomain. Potency, µM (series often up to 114 µM), inactives show at the top dose activity change, negative = inhibition, hits mostly inhibitors. AID 504333. AlphaScreen BAZ2B-H3K14Ac peptide displacement. 360,000 tested, 4.4% active. Q9UIF8; further: on the % scale 0 is the no-effect control and ±100 the full control effect; nearly all actives have a fitted effect of over 60% in size
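Multi-concentration screen (max 110 uM) measuring displacement of acetylated histone H3 peptide from BAZ2B by AlphaScreen, using 50 nM protein, 50 nM peptide and 10 ug/mL streptavidin donor plus Ni-chelate acceptor beads.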
Numbers without * were called inactive; ? = inconclusive; / = no result shown; [ ] = another dose, or the depositor's remark. Sampled rows, rich in hits. Any-hit rate of the full collection: about 12%. The call rests on the fitted dose curve; in most records, active means well fitted curve in the direction sought with a large enough effect; inconclusive means small, poorly fitted or top-dose-only effect, or another doubt; inactive means no such curve, though single readings can be large; an effect the other way counts as inactive or inconclusive. Potency means the concentration at half of the fitted maximal effect.

SMILES	JMJD2A Tudor inh	G9a block	HP1b binding inh	Sfp PPTase inh	L3MBTL1 block	BAZ2B block
CCN(CC)CCNC(=O)c1ccc2c(c1)NC(=O)c1ccccc1S2	-7%	45µM*	24%	7%	/	5%
Cc1cc(C)cc(NC(=O)Cn2nnc(C(=O)NCc3ccccc3Cl)c2N)c1	-5%	1.1µM*	43%	14%	/	-3%
CCc1cccc(CC)c1NC(=O)CCS(=O)(=O)c1ccc(Br)cc1	-10%	-18%[59 µM]	37%	/	/	3%[57.1 µM]
O=C1NC(=S)NC(=O)C1=Cc1ccccc1C(=O)O	25µM*	/	-20%	/	/	/
CCOC(=O)CCc1ccc(NC(=O)/C=C/c2ccc([N+](=O)[O-])o2)cc1	-16%	/	21%	/	/	/
CCCN(CC(=O)Nc1ccccc1C)C(=O)c1ccc(N2CCCC2)c([N+](=O)[O-])c1	?	15%[0.501 µM]	-12%	/	-13%	-38%
Cc1cc(C(F)F)n2nc(C(=O)Nc3cc(Cl)ccc3C)nc2n1	-3%	0%[59 µM]	33%	/	/	0%
CCc1ccc(N(CC)C(=O)c2ccc3c(=O)n4c(nc3c2)CCCCC4)cc1	-21%	12%[59 µM]	17%	/	/	-8%
COc1ccc(N2C(=S)NC(C)(C)CC2(C)c2ccc(OC(C)=O)cc2OC(C)=O)cc1 (stereo unspecified)	-21%	79µM*	11%	9%	/	?
COc1ccccc1CNc1nc(-c2cc(C)n(C)c2C)cs1	40µM*	10µM*	-37%	-59%	/	40µM*
Cn1nnnc1SCCCNCc1ccccc1OCc1ccccc1F	-21%	-4%[59 µM]	26%	/	/	-3%
COc1ccccc1NC(=O)Cn1c(=O)n(Cc2ccc3c(c2)OCO3)c(=O)c2oc3ccccc3c21	-1%	-8%[59 µM]	33%	/	/	-6%
Nc1nc2c([nH]c(=S)n2C2OC(CO)C(O)C2O)c(=O)[nH]1 (stereo unspecified)	/	/	/	45µM*	/	/
COCC(C)Nc1ccc(S(=O)(=O)N2CCCC2)cc1[N+](=O)[O-] (stereo unspecified)	-17%	21%[59 µM]	-9%	0%	/	-17%
O=C(/C=C/c1ccco1)N1CCN(S(=O)(=O)/C=C/c2ccccc2)CC1	-13%	50µM*	0%	18µM*	-24%	?
Cc1ccc(-c2nnc(Nc3cccc(Br)c3)c3ccccc23)cc1S(=O)(=O)N1CCCCC1	0%	9%[59 µM]	21%	/	/	2%
COC(=O)C1CCN(Cc2ccc(C)cc2)CC1	-15%	2%[59 µM]	38%	14%	/	3%
COc1cc(NC(C)C(=O)N2CC(C)OC(C)C2)cc(OC)c1 (stereo unspecified)	3.2µM*	?	16µM*	-29%	/	40µM*
COc1ccccc1-c1nc2c3ccccc3nc(=S)n2[nH]1	-25%	?	-5%	45µM*	/	-2%
Cc1ccc2oc(=O)n(CCNC(=O)Nc3ccc(C)c(F)c3)c2c1	-6%	11%[59 µM]	83%	/	/	-6%
S=c1[nH]nc(-c2ccc3c(c2)OCO3)n1-c1ccccc1	5µM*	1.6µM*	-14%	-3%	12%	-3%
Cc1ccc(C(=O)CCC(=O)OCC(=O)Nc2nnc(-c3ccccc3)o2)cc1	-26%	-1%	8%	/	8%	?
Oc1cccc(/C=N/N2CCCCC2)c1O	-27%	45µM*	19%	-28%	/	-33%
Cc1cccc(C)c1NC(=O)CCCSc1nnc(N)s1	-2%	50µM*	48%	1%	-6%	-3%

High-throughput results from PubChem BioAssay.
